FGF22 binding – shifts melting point of recombinant human FGF22. activity (Tm shift, normalised), % at 9.99 µM. recombinant FGF22 thermal shift, SYPRO orange fluorescence; percent of sucrose octasulfate shift, DMSO zero. actives 1.5% (n = 340,000). Q9HCT0;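 active = mean Tm shift, scaled 0 neutral to 100 positive control, at about 1.3% or above, every replicate too, limit read from the data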
proKLK7 act – proKLK7 (human) activation, primary screen. P49862. activation, % at 7 µM. actives 0.9% (n = 370,000). purified proKLK7, EDANS-DABCYL substrate fluorescence; 100% is mature enzyme control, 0% vehicle;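 active = activation above the mean of all tested compounds plus 3 SD, computed per campaign excluding outliers beyond control limits, cut at about 13% in these data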
ADAM10 inh – inhibitors of human ADAM10 | O14672 | actives 0.62% (n = 370,000) | recombinant ADAM10, EDANS/DABCYL FRET peptide cleavage, 3 h | inhibition, % at 7 µM;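 active = inhibition above a per-campaign cutoff equal to the mean of compounds falling between control-based bounds plus 3 SD, cut at about 20% in these data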;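 also: 0% = DMSO wells while the 100% control is not disclosed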
Target sequence (O14672 214-748 limits assumed): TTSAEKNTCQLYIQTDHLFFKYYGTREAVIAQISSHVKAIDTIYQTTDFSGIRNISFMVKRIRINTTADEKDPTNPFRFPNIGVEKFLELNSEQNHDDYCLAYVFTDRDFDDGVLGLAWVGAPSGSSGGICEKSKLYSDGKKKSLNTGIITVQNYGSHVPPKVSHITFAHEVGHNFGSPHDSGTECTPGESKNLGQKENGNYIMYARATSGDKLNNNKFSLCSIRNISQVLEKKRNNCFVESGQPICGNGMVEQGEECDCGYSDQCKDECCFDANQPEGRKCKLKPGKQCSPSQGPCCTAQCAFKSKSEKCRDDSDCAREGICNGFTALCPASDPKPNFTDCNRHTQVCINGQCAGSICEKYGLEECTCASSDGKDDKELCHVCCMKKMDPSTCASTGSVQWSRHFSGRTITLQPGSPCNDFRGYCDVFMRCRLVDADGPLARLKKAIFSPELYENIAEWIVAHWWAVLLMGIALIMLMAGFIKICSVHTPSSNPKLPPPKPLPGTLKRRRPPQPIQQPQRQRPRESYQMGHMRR
rRNA inh HTS – inhibits bacterial ribosomal RNA function over humanized ribosomes; E. coli WT GFP vs humanized-ribosome RFP mutants, fluorescence, 24 h; active compounds read low; DMSO median 0, no signal -100; actives 1.6% (n = 350,000); GFP signal change (wild-type ribosome), % (concentration not given with the values); AID 720706;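 active = significant combined selectivity score with lowered wild-type GFP, culture density cut under 30%, mutant RFP and density less affected; inactive = any of these conditions unmet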
ADAM17 inh – inhibits human ADAM17; P78536; recombinant ADAM17, EDANS/DABCYL FRET peptide cleavage; inhibition, % at 6.95 µM; actives 0.83% (n = 370,000); AID 720648;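 active = inhibition above the mean of compounds lying between control limits plus 3 SD, set per campaign, cut at about 8.5% in these data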;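 also: 0% = DMSO-only wells as the low control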
* marks the source's active call; other numbers are inactive results; i = inactive; . = not tested or not shown. Hits are enriched below; roughly 3.8% of the tested compounds scored in any of these assays.

SMILES	FGF22 binding	proKLK7 act	ADAM10 inh	rRNA inh HTS	ADAM17 inh
CCOc1ccccc1N1CCN(C(=S)NCc2ccccc2)CC1	0	1	0	-22*	1
CSc1nsc(N/N=C/c2ccc3c(c2)OCO3)c1C#N	0	0	-11	-29*	-5
CC(=O)NC1=NN(C(C)=O)C(C)(CC(=O)OC(C)(C)C)S1 (centres undefined)	43*	1	3	6	0
CC(=O)N(C)C[C@@H]1Oc2cc(-c3ccncc3)ccc2S(=O)(=O)N([C@H](C)CO)C[C@@H]1C	0	.	.	5	.
COc1cccc(C(=O)N[C@H](C(=O)N2CCC[C@H]2C(=O)NCCc2ccccc2Cl)C(C)C)c1	0	0	-8	-2	-4
CCN(CC)C(=O)[C@H]1C[C@H](CC(=O)NCCc2ccccn2)C(=O)N2CCc3c([nH]c4ccc(Cl)cc34)[C@]12C	0	0	-15	-10	-6
O=C(COC(=O)Cc1ccc(Cl)cc1)Nc1ccccc1-c1ccccc1	.	1	3	.	4
O=c1nc(-c2ccccc2)c2cc(Br)ccc2[nH]1	0	4	-37	8	-10
Cc1cc(N)n(-c2ccc(C(=O)O)cc2)n1	43*	0	3	12	-2
COc1ccc(CNC(=O)C[C@H]2C[C@@H]3c4cc(NS(C)(=O)=O)ccc4O[C@@H]3[C@@H](CO)O2)cc1	0	.	.	-3	.
C[C@@H]1CN([C@@H](C)CO)C(=O)c2cc(NC(=O)NC3CCCCC3)ccc2O[C@@H](C)CCCCO[C@@H]1CN(C)S(=O)(=O)c1cccs1	0	.	.	-4	.
O=C(Nc1ccccc1)N1CC(=O)N2[C@H](C1)[C@H](c1ccc(-c3ccc(F)cc3)cc1)[C@@H]2CO	.	.	.	-1	.
COc1ccc(CCN(Cc2cccs2)S(=O)(=O)c2ccc(S(=O)(=O)N3CCCCCC3)cc2)cc1OC	0	0	3	-5	-1
Cc1ccc(NC(=S)NCCc2c[nH]c3ccccc23)cc1	.	0	5	.	2
CCC(=O)Nc1ccc2c(c1)C(=O)N(C)C[C@@H](OC)[C@H](C)CN(C(=O)CN(C)C)[C@@H](C)CO2	.	.	.	2	.
O=C(O)CCCC(=O)Nc1cccc([N+](=O)[O-])c1	43*	0	-7	16	1
COc1ccc(S(=O)(=O)Nc2ccc3c(c2)C(=O)N([C@@H](C)CO)C[C@H](C)[C@@H](CN(C)S(=O)(=O)c2c(C)noc2C)OCCCC[C@@H](C)O3)cc1	1	.	.	1	.
COc1ccc(NC(=O)Nc2ccc3c(c2)C(=O)N([C@@H](C)CO)C[C@H](C)[C@@H](CN(C)Cc2ccc(C(=O)O)cc2)OCCCC[C@@H](C)O3)cc1	0	.	.	-2	.
O=C(C[C@H]1CC[C@H]2[C@@H](COC[C@@H](O)CN2S(=O)(=O)c2ccccc2)O1)N[C@H]1CCN(Cc2ccccc2)C1	.	.	.	1	.
CCc1ccc(C(=O)COC(=O)CNC(=O)c2ccc(Br)o2)cc1	0	0	-5	-22*	1
CC(Oc1ccc2c(-c3ccccc3)cc(=O)oc2c1)C(=O)N[C@H](Cc1c[nH]c2ccccc12)C(=O)O (some centres undefined)	0	0	-6	-24*	-1
C(=NN=C(NN=Cc1cccs1)NN=Cc1cccs1)c1cccs1	43*	-1	1	-23	-2
COc1ccc(-c2csc(NC(=O)CS(=O)(=O)c3ccccc3)n2)cc1OC	0	0	-6	-48	0
CCOC(=O)CCc1c(C)c2ccc(OCC(=O)OC(C)C)cc2oc1=O	.	3	i	.	-119
CCOC(=O)COc1ccc2c(c1)C(=O)CC(C)(c1cccnc1)O2 (centres undefined)	0	.	.	-6	.
SMILES	FGF22 binding	proKLK7 act	ADAM10 inh	rRNA inh HTS	ADAM17 inh
Cc1cc(C)c(C(=O)Nc2cccc(F)c2)c(Cl)n1	43*	0	1	14	-2
CCC(c1nc2ccccc2[nH]1)n1c(-c2ccnc(Cl)c2)nc2ccccc21 (centres undefined)	0	0	-3	-21	-2
O=C(N/N=C/c1ccc[nH]1)c1cc(-c2cccs2)nc2ccccc12	0	-12	-259	-24*	-83
O=C(COc1ccc(C(=S)N2CCOCC2)cc1)Nc1ccccc1C(F)(F)F	44*	0	7	-7	3
COc1ccc(Cn2c(=O)c3[nH]cnc3n(-c3ccc(C)cc3)c2=O)cc1	0	1	3	-20*	-4
CNC[C@@H]1Oc2cc(C#CCC(C)C)ccc2S(=O)(=O)N([C@@H](C)CO)C[C@H]1C	0	.	.	-4	.
C[C@H](NC(=O)c1ccc(Cl)cc1)C(=O)NCCc1ccc(S(N)(=O)=O)cc1	44*	0	-7	5	-3
COC(=O)Cc1cc(=O)[nH]c(/N=C(\N)Nc2cccc(C)c2)n1	43*	-1	-7	9	-2
COc1cccc(NC(=O)C[C@H]2CC[C@H]3[C@H](COc4ccc(NC(=O)C5CCCC5)cc4C(=O)N3C)O2)c1	.	.	.	-1	.
CCCNC(=O)[C@@H]1[C@@H](CO)[C@@H]2Cn3c(ccc(-c4ccccc4F)c3=O)[C@@H]2N1C	.	.	.	-1	.
NNC(=O)c1nn(-c2ccc(Cl)cc2)cc1O	0	10	-39	-19*	-13
Cc1cc(/C=C2\C(=N)N3N=CSC3=NC2=O)c(C)n1Cc1ccccc1	0	-1	-1	-33*	-7
COc1ccc(OC)c(NC(=O)COC(=O)Cc2ccc(Br)cc2)c1	42	0	8	-13	2
O=C(Nc1ccc2nc(-c3ccccc3)[nH]c2c1)c1ccco1	.	1	-63	.	-16
Cc1ccc(SCc2c(C(=O)N/N=C/c3ccccc3)nnn2-c2nonc2N)cc1	0	1	10	-16*	1
O=C(Nc1ccc(-c2ccccc2)cc1)[C@H]1[C@H](CO)[C@H]2Cn3c(cccc3=O)[C@@H]1N2Cc1cccnc1	0	.	.	-2	.
C[C@H]1CN([C@@H](C)CO)C(=O)c2cccc(NS(=O)(=O)c3ccc(Cl)cc3)c2O[C@@H]1CN(C)Cc1ccncc1	0	.	.	2	.
C=CCN1C(=O)[C@]2(O[C@H](CCn3cc(CCO)nn3)[C@@H]([Si](C)(C)c3ccc(OC)cc3)[C@@H]2C)c2cc(N3C(=O)c4cccc5cccc3c45)ccc21	0	.	.	.	.
CCC(=O)c1c[nH]c(C(=O)N2CCN(c3ccccc3)CC2)c1	43*	1	1	10	-1
CCCCNS(=O)(=O)c1ccc2nc(SCC(=O)Nc3sccc3C#N)[nH]c2c1	.	-1	20*	.	13*
Cc1ccc(-c2ccc3c(c2)O[C@H](CN(C)C(=O)C2CCCCC2)[C@@H](C)CN([C@H](C)CO)S3(=O)=O)cc1	.	.	.	-4	.
Cn1c(/C=C/c2ccccc2)nc2ccccc21	0	7	i	-24*	-244
CC(C)C(=O)N=C1SC2CS(=O)(=O)CC2N1Cc1ccccc1 (centres undefined)	43*	0	-4	-1	0
O=C(COc1ccc(C(=O)NCc2cccnc2)cc1)Nc1cccc(C(F)(F)F)c1	0	0	-2	-23*	-6

Source: PubChem
